Screening data deposited in PubChem BioAssay by The Scripps Research Institute Molecular Screening Center.
hgDAF12 agonist: agonists of H. glycines DAF-12 nuclear receptor; AID 687014; 370,000 compounds, 1.8% hits; activation, % at 6.8 µM; HEK293 GAL4-hgDAF12 UAS-luciferase reporter, agonist luminescence; normalized to butyrate control;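 active = activation above a cutoff set at the mean of all screened compounds plus 3 SD, cut at about 10% in these data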;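 also: 0% = DMSO wells and 100% = sodium butyrate wells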
hcDAF12 agonist: activates DAF-12 receptor from parasite H. contortus; HEK293 hcDAF-12 lit1-tk-luc reporter, luminescence; 0% DMSO, 100% Δ7-dafachronic acid; activation, % at 6.8 µM; 370,000 compounds, 1.4% hits;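 active = activation above the mean of all tested compounds plus 3 SD, cut at about 5.5% in these data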;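 also: 100% = response to 3 µM Δ7-dafachronic acid high control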
ssDAF12 agonist: activates DAF-12 receptor from parasite S. stercoralis | HEK293 ssDAF-12/GRIP1 lit1-tk-luc reporter, luminescence; % of 3 µM dafachronic acid response | 370,000 compounds, 1% hits | AID 652126 | activation, % at 6.8 µM;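 active = activation above the mean over all tested compounds plus 3 SD, cut at about 0.9% in these data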;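 also: 0% = DMSO-only wells and 100% = 3 µM delta7-dafachronic acid wells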
DAX1 inh-1: blocks DAX1 repression of SF-1 activated StAR promoter. HEK293T StAR-luciferase reporter, SF-1/DAX-1 repression relief. inhibition, % at 6.8 µM. 370,000 compounds, 1.1% hits;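 active = inhibition above the mean over all tested compounds plus 3 SD, cut at about 3.6% in these data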;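 also: 0% = DAX-1 cells with DMSO and 100% = cells lacking DAX-1 with DMSO; higher inhibition means more luminescence from relief of DAX-1 repression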
DAX1 inh-2: NR0B1 (DAX1) inhibition. HEK293 Gal4-DAX1 luciferase reporter, luminescence. inhibition, % at 6.75 µM. 340,000 compounds, 0.99% hits;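 active = inhibition above the mean over all tested compounds plus 3 SD, cut at about 4.2% in these data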;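 also: 0% = DAX1-transfected cells with DMSO and 100% = empty-vector control cells with DMSO; inhibition shows as a rise in luminescence from relieved DAX1 repression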
Target sequence (P51843 207-470 limits assumed): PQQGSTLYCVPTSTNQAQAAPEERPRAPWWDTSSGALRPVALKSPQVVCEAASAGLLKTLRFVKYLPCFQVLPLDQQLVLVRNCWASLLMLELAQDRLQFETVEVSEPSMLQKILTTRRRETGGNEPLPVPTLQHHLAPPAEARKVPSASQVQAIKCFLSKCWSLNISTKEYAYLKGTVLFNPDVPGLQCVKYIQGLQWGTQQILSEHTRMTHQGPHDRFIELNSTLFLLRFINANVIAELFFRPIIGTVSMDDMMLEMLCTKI
Numbers without * were called inactive; . = no result given. Most compounds without a hit are left out; they make up all but 4.1% or so of the library.

SMILES	hgDAF12 agonist	hcDAF12 agonist	ssDAF12 agonist	DAX1 inh-1	DAX1 inh-2
CCCOc1ccc(CN2CCOCC2)cc1OC	-1.5	-0.7	-0.8	0.2	5.3*
N#C/C(=C(/O)CCl)c1nc2ccccc2[nH]1	-6.0	4.7	1.0*	-1.7	-0.9
COc1ccc(C(=O)/C=C/Nc2cc(C)on2)cc1	12.3*	2.3	-0.2	3.6	0.8
Cc1ccc(Nc2cc(C)nc(N3CCOCC3)n2)cc1	4.0	5.7*	0.3	0.9	1.0
COC(=O)C[C@H]1CC[C@H]2[C@H](COc3ccc(NC(=O)Cc4cccs4)cc3C(=O)N2C)O1	-0.8	-1.8	-0.5	1.2	.
CN(C)c1ccc(Cn2c(=O)n(Cc3ccc(C(=O)NCC4COC4)cc3)c(=O)c3ccccc32)cc1	-0.5	-2.4	-0.9	-0.4	.
CC(=O)N1N=C2c3ccccc3CCC2C1c1cccs1 (centres undefined)	-0.1	1.3	0.4	0.2	.
O=C(Cn1nc(-c2ccccc2)ccc1=O)NCCc1cccc(F)c1	1.5	-2.3	-1.6	-0.5	.
COc1ccc2c(c1)S/C(=C\C(=O)c1ccncc1)N2C	11.7*	1.2	-0.2	0.6	1.8
CCOC(=O)c1ccc(NC(=O)c2ccccc2[N+](=O)[O-])cc1	8.9	-1.5	-1.2	0.6	-0.5
COC(=O)c1cc2c(c3c4cc(C)ccc4n(S(=O)(=O)c4ccc(OC)cc4)c13)C(=O)N(Cc1ccccc1)C2	1.5	-0.1	-0.9	-1.2	.
COC(=O)[C@]12C[C@H](CC(=O)NCC34CC5CC(CC(C5)C3)C4)C(=O)N(Cc3ccc4c(c3)OCO4)C1=C[C@H](COCc1ccccc1)O[C@@H]2C	-0.9	-1.8	-1.2	-1.0	.
Cc1cc(C)c2nc(/N=C(\N)NC(=O)Nc3ccccc3)nc(C)c2c1	-1.1	-3.8	-1.8	-0.6	-0.7
COc1ccc(CN2C(=O)N3Cc4ccccc4C3CS2(=O)=O)cc1 (centres undefined)	-2.5	-0.8	-1.5	0.7	.
CC(C)(C)c1ccc(/C=C/C(=O)N2CCCCC2)cc1	11.4*	3.1	-0.4	3.7*	4.1
C[C@H](O)[C@@H]1C(=O)N2CCc3c([nH]c4cccc(-c5ccccc5)c34)[C@@H]2C[C@@H]1N(C)C(=O)C1CCCCC1	0.8	-0.7	-0.2	-0.1	.
O=C(OCCN1CCCC12CCC(c1ccccc1)CC2)c1ccccc1 (centres undefined)	-0.6	-2.3	-1.3	-1.5	.
Cn1ncc2c(NCCO)nc(Cl)nc21	-1.7	-1.9	1.5*	0.3	1.4
CC(Oc1ccccc1)C(=O)N=Nc1c(O)[nH]c2ccc(Br)cc12 (centres undefined)	-3.6	1.1	2.2*	-0.3	-0.7
CCc1ccccc1NC(=O)C/C(C)=N/NC(=O)COc1ccccc1C	1.0	0.3	-0.6	0.0	-0.4
CN1CCN(c2nc3ccccc3nc2NS(=O)(=O)c2ccc(Br)cc2)CC1	1.1	0.7	-0.4	-0.7	-0.1
O=C(N/N=C1\CCc2ccccc21)c1ccccc1O	8.4	6.1*	0.7	4.4*	0.2
NC(=O)c1cnn(-c2cc(Oc3ccccc3)ncn2)c1N	8.9	2.2	0.2	3.7*	2.2
NC(=O)CNC(=O)c1ccc(Cl)cc1	-1.8	-2.1	-0.8	0.1	5.6*
CN(CC(=O)Nc1c(Cl)cccc1Cl)C(=O)Cc1ccc(S(=O)(=O)N2CCOCC2)s1	-4.3	0.6	-0.4	-0.1	-0.7
SMILES	hgDAF12 agonist	hcDAF12 agonist	ssDAF12 agonist	DAX1 inh-1	DAX1 inh-2
CC1CC(c2ccccc2)=Nc2ccccc2N1 (centres undefined)	8.2	5.7*	-0.1	0.7	-0.2
COc1ccc(C2/C=C\CN(C(=O)OCC3c4ccccc4-c4ccccc43)CC(=O)N2Cc2cccc(F)c2)cc1 (centres undefined)	-0.5	-0.8	-1.9	3.7*	-1.3
COc1ccc(N2C(=O)c3n[nH]c(C(C)C)c3C2c2ccccc2)cc1 (centres undefined)	0.4	-1.4	-0.6	0.2	.
c1ccc(CCn2nnc3ccccc32)cc1	8.3	2.6	-1.2	2.4	6.3*
C=C(C)Cn1cnc2c(oc3nc4c(cc32)CCCC4)c1=O	7.2	2.2	-0.5	1.4	6.6*
Cc1ccc(-c2csc(NC(=O)c3ccco3)n2)cc1C	10.3	4.0	0.4	0.1	4.3*
N/C(=N\OC(=O)c1ccc(Cl)c(Cl)c1)c1ccccn1	10.7*	5.5	0.6	4.2*	0.5
CCOc1ccc(CCNC(=O)Cc2ccccc2)cc1OCC	-1.9	-1.2	-1.9	.	.
Cn1nnnc1SCC(=O)Nc1ccccc1N1CCOCC1	-0.7	1.8	-0.8	-0.5	-0.5
Cn1c(O)c(N=NC(=O)c2cc(-c3cccs3)nc3ccccc23)c2ccccc21	0.2	2.5	-0.5	0.0	-1.3
COCC(=O)OC/C(O)=C(\C#N)c1nc2ccccc2[nH]1	-4.1	-1.6	-1.7	-1.7	4.7*
Cn1c(N/N=C/c2c[nH]c3ccccc23)nc2ccccc21	-0.8	5.6*	0.6	0.5	0.8
O=C(Nc1cccc2ccccc12)/C(Cl)=C/c1ccccc1	4.8	0.1	-0.5	0.3	1.9
Cc1c(C2N3CC4(C)CN2CC(C)(C3)C4=O)c2ccccc2n1C (centres undefined)	1.4	-0.8	-1.3	0.3	0.5
COC(=O)C[C@@H]1CC[C@@H]2[C@@H](COc3ccc(NC(=O)c4ccc(F)cc4)cc3C(=O)N2C)O1	0.3	-1.4	-1.2	-0.5	.
Cc1ccc(NC(=O)c2ccc(OC(=O)COc3ccc(Cl)c(C)c3)cc2)cc1	12.8*	3.9	-0.5	2.7	1.2
COc1ccc(CCn2c(-c3ccccc3)nc3c(c(=O)c4ccccc4n3C)c2=O)cc1	-1.9	5.8*	-0.7	0.3	.
O=C(Nc1ccc(Cl)c(Cl)c1)c1cccnc1	3.4	0.2	-1.8	0.1	6.3*
CNC(=O)CSc1nc2sccc2c(=O)n1-c1ccccc1	-0.8	0.3	-0.5	-0.4	4.6*
O=C(CN1C(=O)c2ccc([N+](=O)[O-])cc2C1=O)NC1CCS(=O)(=O)C1 (centres undefined)	-2.3	1.0	-1.1	-0.2	5.6*
C/C(=N\NC(=O)c1c[nH]c2ccccc12)c1ccc(C)o1	5.6	5.7*	2.7*	2.1	1.8
Cc1ccccc1C1CCCN(C(=O)c2cc(COc3c(F)cccc3F)on2)C1 (centres undefined)	-2.7	-2.3	-1.5	-0.5	-1.6
O=C1NC(=Nc2ccc3ccccc3c2)S/C1=C/c1ccco1	7.4	4.0	2.0*	0.4	0.9
Cc1ccccc1C1CCC2(CCC(=O)N2CC[C@@H](O)c2ccccc2)CC1 (some centres undefined)	-0.9	-0.6	-2.3	.	.
Cc1cnc(C(=O)Nc2nnc(C3CC3)s2)cn1	0.4	1.8	-0.6	1.1	0.0
SMILES	hgDAF12 agonist	hcDAF12 agonist	ssDAF12 agonist	DAX1 inh-1	DAX1 inh-2
COC(=O)c1cc2c(c3c4cc(F)ccc4n(S(=O)(=O)c4ccccc4)c13)C(=O)N(Cc1ccc(C(F)(F)F)cc1)C2	-2.4	0.6	-0.5	-0.8	.
O=C(Nc1cc(S(=O)(=O)N2CCOCC2)ccc1N1CCOCC1)c1cn2ccccc2n1	-3.4	-1.1	-1.5	0.0	0.4
COc1ccc2sc(-c3ccccc3OC)c(-c3ccc(SC)cc3)c2c1	1.0	-0.1	-1.2	3.8*	.
CCc1ccc(Cn2nnc(C(=O)Nc3cccc(C)c3)c2N)cc1	3.1	-1.3	-1.3	-0.3	4.3*
O=C(COc1c(Cl)cc(Cl)cc1Cl)N/N=C/c1ccc[nH]1	-6.2	-4.2	-2.1	.	.
CSc1nnc2c3cc(F)ccc3n(C)c2n1	5.7	5.5	1.0*	0.0	0.3
